Test results published in PMC7819943, “Rice protein-binding microarrays: a tool to detect cis-acting elements near promoter regions in rice”.
The full ranking holds about 68,000 sequences; the median of “fluorescence intensity (a.u.)” is about 9,100, and the highest 2% start at about 16,000. The full list was thinned out, with the highest values kept by preference.

biological target: OsWRKY34 (Oryza sativa, UniProt Q0JBA9 1-250); assay: protein-binding microarray (RPBM); PBS, 2% BSA, 51.3 ng/ul salmon testes DNA, 50 uM zinc acetate, 200 nM TF, 25 C, 1 h; high values mean tight binding; settings: protein: recombinant; tags: N-terminal polyhistidine and DsRed monomer fusion (pET32a); label: CyDye5-dUTP incorporated in the synthesized complementary strand; 3' TTTTT single-stranded linker to array surface; dsDNA, one strand shown
Sequence (Q0JBA9 entry or part of it): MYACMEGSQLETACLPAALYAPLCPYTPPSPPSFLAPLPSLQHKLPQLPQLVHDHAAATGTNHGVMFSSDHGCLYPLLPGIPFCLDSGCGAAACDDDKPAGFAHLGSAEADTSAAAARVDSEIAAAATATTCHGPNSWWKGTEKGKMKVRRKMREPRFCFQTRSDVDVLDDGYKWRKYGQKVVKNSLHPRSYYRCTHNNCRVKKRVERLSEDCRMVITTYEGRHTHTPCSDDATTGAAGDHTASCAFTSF
Outline: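 The binding signal is fluorescence intensity per array feature (arbitrary units). Readings came from an Axon 4000B scanner after a washed, 2% BSA-blocked, double-stranded custom Agilent array had been incubated for 1 h at 25 °C with 200 nM protein and 50 µM zinc acetate. The protein was a Ni–NTA-purified transcription factor fused N-terminally to polyhistidine and DsRed, expressed in E. coli BL21-CodonPlus.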

Row | Sequence | binding signal
1 | CGGACCCCATACACCTCCGCCCGATTCCCGACGCAAATCCCGGAGTCACCTAGTGCAG | 9260 fluorescence intensity (a.u.)
2 | ATTGACTTTTTTAAAAATGTTTGACCATTCGTCTTATTCACGGAGTCACCTAGTGCAG | 9010 fluorescence intensity (a.u.)
3 | GTATGCCATTCGCCCAAGATGCTTTTGCTTCGCATGGACCCGGAGTCACCTAGTGCAG | 8540 fluorescence intensity (a.u.)
4 | CGTCGGGGTTGGGGTTGGGGCTGGGGCCGGCGCCGACGCCCGGAGTCACCTAGTGCAG | 13400 fluorescence intensity (a.u.)
5 | TTCTCCGTGTTAATATCACTTACGTCAAGGACCTATTTGTCGGAGTCACCTAGTGCAG | 8750 fluorescence intensity (a.u.)
6 | CAGCGACGGTGGGGAGGTGGGCGTGGGCGGTTGCCGGCGGCGGAGTCACCTAGTGCAG | 11200 fluorescence intensity (a.u.)
7 | CTGGTCGTCGCTGCTCCGCGTGCCGGTCGGGGTGGGTGGGCGGAGTCACCTAGTGCAG | 20100 fluorescence intensity (a.u.)
8 | ACCTTTGCTCACGATCCCAATGGCTTTAATTATGTACCACCGGAGTCACCTAGTGCAG | 8830 fluorescence intensity (a.u.)
9 | CTCGTACTAGGGTGTCATGCTGTTGGTTCCGGTGAATCTTCGGAGTCACCTAGTGCAG | 8270 fluorescence intensity (a.u.)
10 | GGTTCGTTCGTTCCTCCCGCGGCGACGGGGTGGGGCACACCGGAGTCACCTAGTGCAG | 8930 fluorescence intensity (a.u.)
11 | TGTGCCTCCGGATTTGACCTTTCCTCGAACCTTCTTCTTCCGGAGTCACCTAGTGCAG | 13300 fluorescence intensity (a.u.)
12 | GTCTACTTGTTTGGTGTAATTTATTTTTTTTCTTTCGCTTCGGAGTCACCTAGTGCAG | 9740 fluorescence intensity (a.u.)
13 | GGCCTCTCAACTGACCCGTCTGCGAAATATGTTTATTTTCCGGAGTCACCTAGTGCAG | 8060 fluorescence intensity (a.u.)
14 | TTCGTTTCTGGCTTTTTCGTCGTGTTCCGATTTCAATCTCCGGAGTCACCTAGTGCAG | 12700 fluorescence intensity (a.u.)
15 | TTTTCAATTTTCTGGTTGAGTAGGGGTTCGGAATTTTCTTCGGAGTCACCTAGTGCAG | 10600 fluorescence intensity (a.u.)
16 | TTGAATTGAATTATTATGCTCATCGCTTTCGCATAACCTCCGGAGTCACCTAGTGCAG | 8320 fluorescence intensity (a.u.)
17 | TGGTTTGCATCTCTTCTTGCTCTTTGGAGGATTTACTACTCGGAGTCACCTAGTGCAG | 9510 fluorescence intensity (a.u.)
18 | AGGCTCTATTGGTTTCTCCTCTGTACATACAGTAGTAGTCCGGAGTCACCTAGTGCAG | 8640 fluorescence intensity (a.u.)
19 | CCCATCATGTGACTTCCATCCTTGTTCCTAGCTGCATGCACGGAGTCACCTAGTGCAG | 9270 fluorescence intensity (a.u.)
20 | ATAAAACAAATGATCAAACGTTGAATAAAAAGTCAACGGCCGGAGTCACCTAGTGCAG | 11100 fluorescence intensity (a.u.)
21 | CCCCATTCACTTCCACAGACAAGTAGCATCACCTTTCAGTCGGAGTCACCTAGTGCAG | 8710 fluorescence intensity (a.u.)
22 | TTTTTCTTGTGCTCTATCCATCCATGCCATGCCATTCATCCGGAGTCACCTAGTGCAG | 10200 fluorescence intensity (a.u.)
23 | CGTCGCTTGGGGTGGTGTTGGTGGTTCTGAATTTTGATTGCGGAGTCACCTAGTGCAG | 19200 fluorescence intensity (a.u.)
24 | AACGGTTGCAGCTCTAATTGAGGGCTTTGTTTAGTTCATGCGGAGTCACCTAGTGCAG | 8640 fluorescence intensity (a.u.)

Row | Sequence | binding signal
25 | TTCATTTTCAATTCCCGTCCTCATTCTTCTTATGATATTTCGGAGTCACCTAGTGCAG | 8930 fluorescence intensity (a.u.)
26 | CCTTCGACCCGTCCCCTCACAAACGGCCGTTTCCCTCCCGCGGAGTCACCTAGTGCAG | 9230 fluorescence intensity (a.u.)
27 | CCTCGGCTCCCATCCACTACCGTTTGCTACTCCGGCGCCGCGGAGTCACCTAGTGCAG | 10600 fluorescence intensity (a.u.)
28 | CTGTATTTGACTGTTACTGCTTTTGGATTTTGTTTCATTTCGGAGTCACCTAGTGCAG | 10800 fluorescence intensity (a.u.)
29 | TGTTATTATTGCCGTTGTCTTTATTTTTCTTTTTTGAAAACGGAGTCACCTAGTGCAG | 9580 fluorescence intensity (a.u.)
30 | TCTCGGGCCGAAACGGTCAACGCGTTTACCGGTGGCATAACGGAGTCACCTAGTGCAG | 17500 fluorescence intensity (a.u.)
31 | ATTGTGGACTGTTTGACCTCCAGTTTGGACTGTAGGAATTCGGAGTCACCTAGTGCAG | 8060 fluorescence intensity (a.u.)
32 | GGGGAGTTGGGATTTTTGGCGATGTGGGTTTCGTACACCGCGGAGTCACCTAGTGCAG | 9870 fluorescence intensity (a.u.)
33 | GGGTGAGTGTGTGTTGTGCGTTGTGAGTGTGTATGTGTTTCGGAGTCACCTAGTGCAG | 17200 fluorescence intensity (a.u.)
34 | CCATTAGTAAGTTCTCTCGTGGCCCAATACTCTCTTGATGCGGAGTCACCTAGTGCAG | 8840 fluorescence intensity (a.u.)
35 | CGTTCTCTCTCTCCTAGAACCACAGTTCAACCACTGTTTCCGGAGTCACCTAGTGCAG | 8580 fluorescence intensity (a.u.)
36 | GTTGACTTTTTTTAAAATATGTTTGACCGTTCATATTATTCGGAGTCACCTAGTGCAG | 8770 fluorescence intensity (a.u.)
37 | GCTGTTCCATGCTCCACAACCCCGGGTCATTGACCCAATCCGGAGTCACCTAGTGCAG | 16700 fluorescence intensity (a.u.)
38 | TTTAAAAGTCAACGGCGTCAGAGGGAGTATATATTTTAGCCGGAGTCACCTAGTGCAG | 9840 fluorescence intensity (a.u.)
39 | CCTCGACCTCTCGCTACTCCAGGCGCCGCCCCATCAGATGCGGAGTCACCTAGTGCAG | 8200 fluorescence intensity (a.u.)
40 | AGGATCTTTATACACATAGCTACCACAATGGCTACAATTACGGAGTCACCTAGTGCAG | 8130 fluorescence intensity (a.u.)
41 | ATTAATTTCGCTTGCTAACACGAGTTTAATCTGCCAATTTCGGAGTCACCTAGTGCAG | 10000 fluorescence intensity (a.u.)
42 | GCGGGCTGTTTTTTTCTTGCGGTTTGGTTTGGGATTTCTGCGGAGTCACCTAGTGCAG | 17400 fluorescence intensity (a.u.)
43 | ATAGTTGTTTTGCCTACCCCACCCATGCCGAAGATGGACACGGAGTCACCTAGTGCAG | 8790 fluorescence intensity (a.u.)
44 | TCGAGAGGTGGGGAGGGGAGGGGAGCAGAGGGCGGCATCGCGGAGTCACCTAGTGCAG | 18600 fluorescence intensity (a.u.)
45 | CGGGGATGGAGGTGGTGGTGAGGCTGGCGACGGCGGGCCGCGGAGTCACCTAGTGCAG | 12100 fluorescence intensity (a.u.)
46 | TTTCTTTGTTGTCTCACTTTCCCTTTTTCCACTTCTTTTTCGGAGTCACCTAGTGCAG | 11700 fluorescence intensity (a.u.)
47 | TTGACGGAGCATCTATACCCGGTTTTGTAGTTCATGAACACGGAGTCACCTAGTGCAG | 9100 fluorescence intensity (a.u.)
